Measurements: PubChem BioAssay (NCI)
Compounds without any hit were thinned out: in the full panel of roughly 79,000, 15% have a hit. Cut-off read from the data, not from the text of the source: active = growth inhibition above about 70%; inactive = the rest.

Experiments:
[1] = NCI Yeast Anticancer Drug Screen. Data for the rad50 strain (AID 155);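 note: 0% = growth of vehicle-only cultures of the same strain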; conditions: S. cerevisiae rad50 strain growth inhibition; at 50.0 µM; hits give high values
In short: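 A DNA repair-deficient yeast mutant serves as the test organism; compound-induced growth inhibition is calculated against vehicle-treated cells.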

[2] = NCI Yeast Anticancer Drug Screen. Data for the mec2-1 strain (AID 157); conditions: S. cerevisiae mec2-1 strain, at 50.0 µM, hits give high values
In short: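 Vehicle-treated cultures served as reference for growth inhibition of compound-exposed mec2-1 yeast.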

[3] = NCI Yeast Anticancer Drug Screen. Data for the sgs1 mgt1 strain (AID 161);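 note: 0% = growth of cultures given vehicle only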; conditions: S. cerevisiae sgs1 mgt1 strain, at 50.0 µM, hits give high values
In short: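 Test agents were incubated with a DNA-repair-mutant yeast strain. Growth was then read and compared against vehicle-treated controls.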

[4] = NCI Yeast Anticancer Drug Screen. Data for the cln2 rad14 strain (AID 165);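 note: 0% = growth equal to vehicle treated cultures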; conditions: S. cerevisiae cln2 rad14 strain, at 50.0 µM, hits give high values
In short: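 Each compound was tested on cln2 rad14 yeast. Inhibition of growth was calculated against vehicle-exposed controls.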

[5] = NCI Yeast Anticancer Drug Screen. Data for the bub3 strain (AID 167); conditions: S. cerevisiae bub3 mutant strain, at 50.0 µM, hits give high values
In short: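 Inhibition values come from growth of compound-treated mutant yeast normalised to vehicle-treated controls.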

[6] = NCI Yeast Anticancer Drug Screen. Data for the mlh1 rad18 strain (AID 175); conditions: S. cerevisiae mlh1 rad18 strain growth inhibition; at 50.0 µM; hits give high values
In short: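 Vehicle-treated cultures served as the reference for growth inhibition in a yeast strain carrying DNA damage repair alterations exposed to each compound.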

Measured: growth inhibition

CC(C)(C)OC(=O)N1CCc2c(n(C/C=C/c3ccccc3)[nH]c2=O)C1
inactive: [1] -30.2% | [2] -14.3% | [3] -4.85% | [4] -0.3% | [5] 1.55% | [6] -19.4%

Cc1ccc(S(=O)(=O)N/N=C/c2cc([N+](=O)[O-])ccc2O)cc1
inactive: [1] 5% | [2] 3.4% | [3] 10.1% | [4] 14.8% | [5] 9.5% | [6] 28.9%

COc1cc(C(C)=O)cc(OCc2ccccc2)c1OC
inactive: [1] -2.85% | [2] 15.7% | [3] 18.2% | [4] -13.1% | [5] 15.4% | [6] 7.25%

CSC(=S)Nc1nc2ccc(Cl)cc2s1
inactive: [1] -1.45% | [2] 6.75% | [3] 15.3% | [4] 3.15% | [5] 17.7% | [6] 3.2%

C[N+](C)(Cc1cccc(Cl)c1)c1nnn[n-]1
inactive: [1] -9.75% | [2] -18.9% | [3] -7.05% | [4] -22.6% | [5] -7.4% | [6] -9.5%

O=C(Nc1nccs1)c1c(O)nc2sccn2c1=O
inactive: [1] 8.7% | [2] -33% | [3] 18.9% | [4] 22.4% | [5] 14.8% | [6] -12.6%

N=C1N=Nc2nc(C(C(=O)c3cccc([N+](=O)[O-])c3Cl)c3nc4n(c3O)C(=N)N=N4)c(O)n21 (configuration not stated)
inactive: [1] -2.65% | [2] 0.7% | [3] 13.8% | [4] -23.5% | [5] -0.15% | [6] 2.8%

CCCCCCC/C=N/Nc1ccc([N+](=O)[O-])cc1[N+](=O)[O-]
inactive: [1] -3.3% | [2] -16.1% | [3] -5.55% | [4] -23.9% | [5] 1.4% | [6] 12.9%

CCc1cn(O)c(C)cc1=N
inactive: [1] 25.3% | [2] 11.1% | [3] 6.15% | [4] 5.8% | [5] 12% | [6] 21.1%

C1OCC(C2OCOC2C2OCOC2C2COCO2)O1 (configuration not stated)
inactive: [1] 7.8% | [2] 20.9% | [3] -5.25% | [4] -8.65% | [5] 34.9% | [6] 9.5%

CC(C)OC(=O)c1ccc(=O)oc1
inactive: [1] 7.4% | [2] -5.85% | [3] -2.4% | [4] -8.75% | [5] -18.4% | [6] -5.15%

COc1ccc2c(c1)C(=O)C(CO)C(C(=O)O)C2 (configuration not stated)
inactive: [1] -13.1% | [2] -17.1% | [3] -1.15% | [4] -24.6% | [5] -3.5% | [6] -24.8%

Fc1ccccc1CSc1n[nH]c(=S)c2nc[nH]c12
inactive: [1] 4.05% | [2] 8.3% | [3] 17.8% | [4] -12.3% | [5] 0.3% | [6] 12%

O=C(NCN1CCOCC1)Nc1ccccc1
inactive: [1] 8% | [2] 0.6% | [3] -1.65% | [4] -24.2% | [5] -6.55% | [6] 2.05%

CCC(C)NCC/C(=C\[Si](C)(C)C)c1ccccc1 (configuration not stated)
inactive: [1] 3.05% | [2] -11.8% | [3] -11.4% | [4] 11.7% | [5] -0.15% | [6] 8.5%

CCCCOCCOCC(C)O (configuration not stated)
inactive: [1] 14.9% | [2] 10.2% | [3] 37.2% | [4] -24.4% | [5] -8.4% | [6] 2.05%

O=C1CN(c2ccccc2)CC(=O)N2Cc3ccccc3CN12
inactive: [1] -4.05% | [2] 1.2% | [3] 9.8% | [4] 17.1% | [5] 16.7% | [6] 14.7%

CCC(CC)C(=O)OCCc1ccccc1
inactive: [1] 5% | [2] 3.05% | [3] -2.35% | [4] -6.3% | [5] 9.9% | [6] 0.75%

Cc1cn(CCCSCC2OC3OC4C(CO)OC(OC5C(CO)OC(OC6C(CO)OC(OC7C(CO)OC(OC8C(CO)OC(OC9C(CO)OC(OC2C(O)C3O)C(O)C9O)C(O)C8O)C(O)C7O)C(O)C6O)C(O)C5O)C(O)C4O)c(=O)[nH]c1=O (configuration not stated)
inactive: [1] -21.6% | [2] -9.35% | [3] -18.4% | [4] 0% | [5] -1.85% | [6] -14.2%

CCOc1ccc(-c2oc(/C=N/NS(=O)(=O)c3ccc(C)cc3)c([N+](=O)[O-])c2-c2ccc(OCC)cc2)cc1
inactive: [1] 59.7% | [2] 37.5% | [3] 64% | [4] 62.2% | [5] 44.6% | [6] 58.5%

CCC1(C2C=COC=C2)NC(=O)NC1=O (configuration not stated)
inactive: [1] -14.1% | [2] 3.8% | [3] -8.35% | [4] 6.45% | [5] -4.75% | [6] -2%

COc1cc(C)n2nnnc2n1
inactive: [1] 9.5% | [2] -6.2% | [3] 0.2% | [4] -15.8% | [5] 1.3% | [6] -9.4%

C=CCOC(=O)CC(=C)C(=O)OCC=C
inactive: [1] 8.5% | [2] 26.4% | [3] -8.95% | [4] -4.7% | [5] -5.65% | [6] -3.55%

CS(=O)(=O)Nc1cccc(C(=O)O)c1
inactive: [1] 28.6% | [2] -0.05% | [3] 14.8% | [4] -2.85% | [5] -28.9% | [6] -23%

O=c1c2ncccc2cc2n1CCc1c-2[nH]c2ccccc12
inactive: [1] -15.3% | [2] -15.9% | [3] 6.3% | [4] -4.75% | [5] -1.1% | [6] -0.2%

Cc1cccc(Cl)c1NC(=O)N(C)c1ccccc1
inactive: [1] 8.95% | [2] -11.9% | [3] 14.2% | [4] 23.4% | [5] 23.9% | [6] 11.7%

Cc1nc2c(N)cc(Cl)cc2[nH]1
inactive: [1] 13.2% | [2] 13.3% | [3] 19.6% | [4] 8.25% | [5] -7.3% | [6] 7.75%

C=C1CC(C)(Cn2cnc3c(N)ncnc32)OC1=O (configuration not stated)
inactive: [1] 9% | [2] 10.6% | [3] 9.05% | [4] 20.1% | [5] 16.7% | [6] 21.1%

CCCCCC(=O)C(CCCC)C(=O)OCC (configuration not stated)
inactive: [1] -6.15% | [2] -0.1% | [3] -25.2% | [4] 2.6% | [5] -12% | [6] -33.5%

CC(Nc1cc(Cl)ccc1C(=O)O)C(=O)O (configuration not stated)
inactive: [1] 0.9% | [2] 14.7% | [3] -9.75% | [4] -40.1% | [5] -11.2% | [6] -8.05%

Cc1cc(C)cc(Sc2c([N+](=O)[O-])ncn2C)c1
inactive: [1] 7.65% | [2] 19.3% | [3] -16.7% | [4] 21.1% | [5] 29.2% | [6] 39.7%

CCCCCCCCCCCCCCCCS(=O)(=O)N/N=C/c1ccc2c(c1)OCO2
inactive: [1] 13.9% | [2] 3% | [3] 3.5% | [4] 4.05% | [5] -0.55% | [6] -3.25%

CC(C)OCCOCCO
inactive: [1] 7.65% | [2] -10.5% | [3] -4.85% | [4] -24.9% | [5] 10.1% | [6] -1.2%

CC(=O)C1=C(c2ccccc2)N(C2OC(CO)C(O)C(O)C2O)C(S)=C(C#N)C1c1ccc(Cl)cc1 (configuration not stated)
inactive: [1] 42.9% | [2] 23.9% | [3] 10.1% | [4] 29.2% | [5] 25.1% | [6] 49%

Brc1nc2c3ccccc3ncn2c1Br
inactive: [1] 45.2% | [2] -3.05% | [3] 21.3% | [4] -4.25% | [5] 1.7% | [6] 23.3%

Cc1ccc(S(=O)OC2C3CC4CC(C3)CC2C4)cc1 (configuration not stated)
inactive: [1] 6.65% | [2] 10.3% | [3] 0.2% | [4] 30.8% | [5] 1.25% | [6] 0.75%

COC(=O)c1ccccc1Cl
inactive: [1] -11.2% | [2] 4% | [3] 9.05% | [4] -14.3% | [5] 6.65% | [6] 26.1%

COc1cc(/C=C/C(=O)c2ccccc2O)cc(OC)c1OC
inactive: [1] -1% | [2] -17.1% | [3] 16.4% | [4] -6.35% | [5] -9.15% | [6] 13.8%

Nc1ccc(F)cc1
inactive: [1] -22.1% | [2] -1.5% | [3] -15.4% | [4] -19.6% | [5] -3.05% | [6] -31.9%

Nc1cc(=O)n(-c2ccccc2)[nH]1
inactive: [1] -2.05% | [2] -10.6% | [3] -6.8% | [4] -19.9% | [5] -27.9% | [6] 22%

ClC(Cl)(Cl)C(N1CCN(c2ccccc2)CC1)N1CCN(c2ccccc2)CC1
inactive: [1] 8.95% | [2] -34% | [3] -29.4% | [4] -38.5% | [5] -25.9% | [6] -17.6%

Cc1c(C)c(C)c(CN2CCC(C)CC2)c(C)c1C
inactive: [1] -2.55% | [2] 9.85% | [3] -14.9% | [4] -17.6% | [5] 3.45% | [6] -9.1%
